Laboratory results published in PubChem BioAssay (Tox21).
Inconclusive results are not listed. Calls of active or inactive are those of the source. Unless noted, the call rests on the fitted dose curve.

What was measured:
[1] = Nuclear factor erythroid 2-related factor 2/antioxidant responsive element (Nrf2/ARE) small molecule agonists: qHTS cell viability counter screen in human keratinocytes (AID 1919968; active means well fitted curve in the direction sought with a large enough effect in the repeat runs; an effect the other way counts as inactive or inconclusive; further: nearly all actives have a fitted effect of over 55% in size; further: potency means the concentration at half of the fitted maximal effect)
Method in brief: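 Stably transfected HaCaT (KeratinoSens), 1,500/well. Test agents in DMSO were applied for 23 h, 37 C/5% CO2. CellTiter-Fluor was incubated 1 h before the fluorescence read.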

[2] = Nuclear factor erythroid 2-related factor 2/antioxidant responsive element (Nrf2/ARE) small molecule agonists: luciferase reporter gene qHTS assay in human keratinocytes (AID 1919969); further: nearly all actives have a fitted effect of over 35% in size; further: potency means the concentration at half of the fitted maximal effect
[3] = target: Gonadotropin-releasing hormone receptor (Homo sapiens) (UniProt P30968); test: Human gonadotropin-releasing hormone receptor (GnRHR) small molecule agonists, calcium flux assay in GnRHR-HEK293 cells (AID 1920063); further: nearly all actives have a fitted effect of over 35% in size
Chain of Gonadotropin-releasing hormone receptor (Homo sapiens) (P30968 whole entry, looked up): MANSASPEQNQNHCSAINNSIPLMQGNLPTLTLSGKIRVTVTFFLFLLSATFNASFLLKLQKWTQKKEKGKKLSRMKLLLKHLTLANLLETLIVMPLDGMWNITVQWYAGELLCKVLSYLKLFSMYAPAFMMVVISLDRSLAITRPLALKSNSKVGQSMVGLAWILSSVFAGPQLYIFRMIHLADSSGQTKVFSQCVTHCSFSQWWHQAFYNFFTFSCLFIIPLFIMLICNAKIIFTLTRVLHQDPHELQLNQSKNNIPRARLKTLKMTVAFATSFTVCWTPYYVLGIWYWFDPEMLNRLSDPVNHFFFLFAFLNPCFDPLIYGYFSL
Method in brief: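 Stable human GnRHR HEK293 line. 18 h plating, then calcium dye for 1 h at 37 C. Agonist-mode compound addition from DMSO stocks; fluorescence monitored 3 min.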

[4] = target: KiSS-1 receptor (Homo sapiens) (UniProt Q969F8); test: Human kisspeptin (KISS1R) small molecule agonists, calcium flux assay in KISS1R-HEK293 cells (AID 1920064; active means well fitted curve in the direction sought with a large enough effect in the repeat runs; an effect the other way counts as inactive or inconclusive)
Chain of KiSS-1 receptor (Homo sapiens) (Q969F8 whole entry, looked up): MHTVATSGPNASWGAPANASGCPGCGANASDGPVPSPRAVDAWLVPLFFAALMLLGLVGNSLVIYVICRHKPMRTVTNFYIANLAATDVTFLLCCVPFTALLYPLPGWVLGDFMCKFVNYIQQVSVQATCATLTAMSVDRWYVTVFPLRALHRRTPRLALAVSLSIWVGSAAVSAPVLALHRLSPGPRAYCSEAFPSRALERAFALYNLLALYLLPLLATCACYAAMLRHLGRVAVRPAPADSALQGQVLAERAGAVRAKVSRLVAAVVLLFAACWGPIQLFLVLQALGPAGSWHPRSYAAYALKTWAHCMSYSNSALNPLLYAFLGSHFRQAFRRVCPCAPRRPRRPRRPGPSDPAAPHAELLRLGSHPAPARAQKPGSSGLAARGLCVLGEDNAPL
Method in brief: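 After overnight (18 h) culture at 37 C/5% CO2, human KISS1R-HEK293 cells received calcium dye for 1 h, then test compound; emission at 540 nm (excitation 480 nm) was tracked for 3 min.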

[5] = p53 small molecule agonists, cell-based qHTS assay with human liver microsomes (AID 1963577)
Method in brief: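 p53RE-bla cells, 4,000/well, compound added after 5 h, with human liver microsomes 0.5 mg/mL and NADPH 0.5 mg/mL final; 16 h at 37 C, then LiveBLAzer 2 h RT, fluorescence.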

[6] = p53 small molecule agonists, cell-based qHTS assay with rat liver microsomes (AID 1963578)
Method in brief: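 p53RE-bla cells, 4,000/well, pre-incubated 5 h, then given compounds plus rat liver microsomes (0.5 mg/mL final) and NADPH (0.5 mg/mL final). Incubation 16 h at 37 C; beta-lactamase reporter read by LiveBLAzer fluorescence after 2 h at room temperature.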

[7] = p53 small molecule agonists, cell-based qHTS assay with human liver microsomes: qHTS cell viability counter screen (AID 1963579); further: nearly all actives have a fitted effect of over 45% in size
Method in brief: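 p53RE-bla cells, 4,000/well, dosed 5 hours after plating, with human liver microsomes (0.5 mg/mL final) plus NADPH (0.5 mg/mL final), 16 hours at 37 C. Viability read as CellTiter-Glo luminescence after 30 min at room temperature.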

[8] = p53 small molecule agonists, cell-based qHTS assay with rat liver microsomes: qHTS cell viability counter screen (AID 1963580); further: nearly all actives have a fitted effect of over 45% in size
Method in brief: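 Cytotoxicity counter screen: intracellular ATP measured by CellTiter-Glo luminescence in the same wells as the beta-lactamase reporter read, on HCT-116 p53RE-bla cells exposed 16 h at 37 C to compounds with rat liver microsomes and NADPH, each 0.5 mg/mL final.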

[9] = p53 small molecule agonists, cell-based qHTS assay: qHTS cell viability counter screen (AID 1963581); further: nearly all actives have a fitted effect of over 45% in size
Method in brief: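 qHTS counter screen: 16 h compound exposure at 37 C of p53RE-bla HCT-116 cells (4,000 per well, seeded 5 h prior), cell viability by ATP luminescence.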

[10] = target: 5-hydroxytryptamine receptor 2A (Homo sapiens) (UniProt P28223); test: 5-hydroxytryptamine receptor 2A (HTR2A) small molecule antagonists, cell-based qHTS assay (AID 1963586); further: nearly all actives have a fitted effect of over 45% in size
Chain of 5-hydroxytryptamine receptor 2A (Homo sapiens) (P28223 whole entry, looked up): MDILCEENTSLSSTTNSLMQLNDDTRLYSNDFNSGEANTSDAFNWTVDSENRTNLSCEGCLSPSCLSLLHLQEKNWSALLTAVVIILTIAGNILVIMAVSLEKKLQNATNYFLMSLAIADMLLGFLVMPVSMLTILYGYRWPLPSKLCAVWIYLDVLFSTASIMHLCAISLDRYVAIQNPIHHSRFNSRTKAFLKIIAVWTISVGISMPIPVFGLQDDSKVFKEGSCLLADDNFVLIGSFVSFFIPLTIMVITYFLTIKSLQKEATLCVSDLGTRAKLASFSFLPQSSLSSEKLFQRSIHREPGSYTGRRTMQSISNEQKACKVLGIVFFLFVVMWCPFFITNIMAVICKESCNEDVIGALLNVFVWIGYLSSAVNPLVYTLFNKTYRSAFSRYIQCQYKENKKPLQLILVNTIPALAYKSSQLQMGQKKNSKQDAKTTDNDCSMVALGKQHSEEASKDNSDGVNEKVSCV
Method in brief: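 CHO cells stably expressing human HTR2A were plated for 18 h at 37 C, then loaded with calcium dye for 1 h. Compounds were preincubated 5 min at room temperature before DOI (4 nM solution) was added. Kinetic fluorescence was read for 3 min.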

[11] = target: 5-hydroxytryptamine receptor 2A (Homo sapiens) (UniProt P28223); test: 5-hydroxytryptamine receptor 2A (HTR2A) small molecule agonists, cell-based qHTS assay (AID 1963587); further: nearly all actives have a fitted effect of over 30% in size
Method in brief: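 CHO cells stably expressing human HTR2A, plated 18 h, loaded with calcium dye 1 h at 37 C. Agonist mode: compounds added and intracellular calcium fluorescence recorded kinetically for 2 min at 1 sec intervals.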

[12] = target: Muscarinic acetylcholine receptor M1 (Homo sapiens) (UniProt P11229); test: Cholinergic receptor muscarinic 1 (CHRM1) small molecule antagonists, cell-based qHTS assay (AID 1963588); further: nearly all actives have a fitted effect of over 40% in size; further: potency means the concentration at half of the fitted maximal effect
Chain of Muscarinic acetylcholine receptor M1 (Homo sapiens) (P11229 whole entry, looked up): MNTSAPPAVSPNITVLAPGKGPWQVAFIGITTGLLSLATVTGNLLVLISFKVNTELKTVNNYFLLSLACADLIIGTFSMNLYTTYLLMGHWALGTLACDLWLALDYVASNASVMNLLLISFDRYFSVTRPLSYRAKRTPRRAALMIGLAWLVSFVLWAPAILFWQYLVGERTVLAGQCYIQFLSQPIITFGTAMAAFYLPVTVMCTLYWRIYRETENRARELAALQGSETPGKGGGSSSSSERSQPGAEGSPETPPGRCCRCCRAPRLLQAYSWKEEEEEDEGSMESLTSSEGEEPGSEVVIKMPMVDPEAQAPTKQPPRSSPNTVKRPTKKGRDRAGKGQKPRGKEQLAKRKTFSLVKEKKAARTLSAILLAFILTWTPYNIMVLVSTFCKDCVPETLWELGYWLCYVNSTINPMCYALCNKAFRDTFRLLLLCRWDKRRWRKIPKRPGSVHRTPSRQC
Method in brief: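 Compounds were tested at 15 concentrations in three independent runs. Dye-loaded CHRM1-CHO cells were exposed 5 min at room temperature before stimulation by acetylcholine added at 50nM. Intracellular calcium was read kinetically on FDSS for 3 min.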

[13] = target: Muscarinic acetylcholine receptor M1 (Homo sapiens) (UniProt P11229); test: Cholinergic receptor muscarinic 1 (CHRM1) small molecule agonists, cell-based qHTS assay (AID 1963589); further: nearly all actives have a fitted effect of over 35% in size
Method in brief: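 Kinetic fluorescence (1 s intervals) of calcium-sensitive dye in human M1 CHO cells after compound addition; cells pre-incubated 18 h at 37 C/5% CO2 and dye-loaded 1 h.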

[14] = cAMP Responsive Elements (CRE) small molecule antagonists, cell-based qHTS assay (AID 1963591; active means well fitted inhibition curve with a large enough effect in the signal ratio in the repeat runs, not every such curve was filed as active; the % refers to the signal ratio)
Method in brief: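 Reporter line CRE-bla HEK 293T in dialyzed-FBS DMEM; cells preincubated 18 h, treated 3 h with compound plus NKH477 (0.25 uM final); LiveBLAzer FRET, 2 h RT.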

[15] = target: Beta-2 adrenergic receptor (Homo sapiens) (UniProt P07550); test: Adrenergic beta2 receptor (ADRB2) small molecule antagonists, cell-based qHTS assay (AID 1963592); further: series mostly up to about 92 µM; nearly all actives have a fitted effect of over 50% in size
Chain of Beta-2 adrenergic receptor (Homo sapiens) (P07550 whole entry, looked up): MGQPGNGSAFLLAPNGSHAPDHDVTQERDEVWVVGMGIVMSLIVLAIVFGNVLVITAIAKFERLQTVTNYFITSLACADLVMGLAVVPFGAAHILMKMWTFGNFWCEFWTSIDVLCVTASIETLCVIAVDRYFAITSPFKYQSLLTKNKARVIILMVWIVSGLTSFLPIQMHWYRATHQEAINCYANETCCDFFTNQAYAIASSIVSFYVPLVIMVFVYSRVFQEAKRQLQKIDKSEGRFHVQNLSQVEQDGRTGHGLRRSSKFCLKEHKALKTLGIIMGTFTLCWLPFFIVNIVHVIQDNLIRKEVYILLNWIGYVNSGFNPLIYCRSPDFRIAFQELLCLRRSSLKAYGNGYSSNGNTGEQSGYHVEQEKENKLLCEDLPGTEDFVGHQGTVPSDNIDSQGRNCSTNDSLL
Method in brief: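 Assay format: CHO-ADRB2 cells, 18-20hr seeding at 37C/5% CO2, then compound plus 1nM isoproterenol agonist mix for 0.5hr RT. Homogeneous time-resolved fluorescence cAMP detection after 1hr, expressed as 665/615 nm ratio.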

[16] = target: D(2) dopamine receptor (Homo sapiens) (UniProt P14416); test: Dopamine D2 receptor (DRD2) small molecule agonists, cell-based qHTS assay (AID 1963594); further: nearly all actives have a fitted effect of over 35% in size
Chain of D(2) dopamine receptor (Homo sapiens) (P14416 whole entry, looked up): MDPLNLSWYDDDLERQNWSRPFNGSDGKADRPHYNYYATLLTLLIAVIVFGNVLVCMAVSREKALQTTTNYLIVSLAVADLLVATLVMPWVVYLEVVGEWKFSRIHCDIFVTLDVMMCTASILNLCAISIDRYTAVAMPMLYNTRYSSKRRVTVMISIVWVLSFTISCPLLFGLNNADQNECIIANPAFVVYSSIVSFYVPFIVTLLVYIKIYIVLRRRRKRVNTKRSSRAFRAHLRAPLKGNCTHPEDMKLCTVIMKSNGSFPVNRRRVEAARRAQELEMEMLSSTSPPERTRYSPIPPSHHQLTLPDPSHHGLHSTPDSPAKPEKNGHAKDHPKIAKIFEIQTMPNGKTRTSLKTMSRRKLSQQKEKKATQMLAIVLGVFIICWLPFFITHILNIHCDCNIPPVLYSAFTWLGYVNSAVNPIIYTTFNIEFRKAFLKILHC
Method in brief: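 HEK293 cells stably expressing human DRD2, pre-treated with PDE inhibitor Ro20-1724 (0.1 mM final) and compound 10 min at room temperature, then stimulated with NKH477 (200nM […]) for 30 min. cAMP read by HTRF (665/620 nm).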

[17] = target: D(2) dopamine receptor (Homo sapiens) (UniProt P14416); test: Dopamine D2 receptor (DRD2) small molecule antagonists, cell-based qHTS assay (AID 1963595; active means well fitted inhibition curve with a large enough effect in the signal ratio in the repeat runs, with a control signal flat; the % refers to the signal ratio)
Method in brief: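 In this cell-based antagonist screen, compounds act for 10 min at room temperature before a 30 min challenge with 12 nM quinpirole and 200 nM NKH477. cAMP is quantified by HTRF competition in DRD2-HEK293 cells containing 0.1 mM Ro20-1724.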

[18] = target: Beta-2 adrenergic receptor (Homo sapiens) (UniProt P07550); test: Adrenergic beta2 receptor (ADRB2) small molecule agonists, cell-based qHTS assay (AID 1963593);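 further: CHO cells stably overexpressing human ADRB2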
Method in brief: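 CHO cells stably over-expressing ADRB2 were plated overnight at 37C, then dosed with compounds plus a stimulation mix containing 100uM IBMX and 25uM Ro-20-1724 for 0.5hr at room temperature. cAMP was measured by HTRF competition, 1hr.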

[19] = cAMP Responsive Elements (CRE) small molecule agonists, cell-based qHTS assay (AID 1963590)
Method in brief: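 Test agents in DMSO were incubated 3 h at 37 C/5% CO2 with CRE-bla HEK 293T cells seeded 18 h earlier; LiveBLAzer B/G FRET substrate was added and read after 2 h at room temperature.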
On the % scale 0 is the no-effect control and ±100 the full control effect.

O=C(CCl)Nc1ccccc1
active: Potency [1] 21.7 µM | Potency [2] 15.4 µM
inactive: Potency [3] | Potency [4] | Potency [5] | Potency [6] | Potency [7] | Potency [8] | Potency [9] | Potency [10] | Potency [11] | Potency [12] | Potency [13] | Potency [14] | Potency [15] | Potency [16] | Potency [17]

Cc1ccccc1C(=O)Nc1cccc(OC(C)C)c1
inactive: Potency [1] | Potency [2] | Potency [3] | Potency [4] | Potency [5] | Potency [6] | Potency [7] | Potency [8] | Potency [11] | Potency [12] | Potency [15] | Potency [18] | Potency [16] | Potency [17]

O=C1OC(CCN2CCCCC2)OC1(c1ccccc1)c1ccccc1 (configuration not stated)
inactive: Potency [1] | Potency [3] | Potency [4] | Potency [5] | Potency [6] | Potency [7] | Potency [8] | Potency [9] | Potency [11] | Potency [13] | Potency [19] | Potency [14] | Potency [18] | Potency [16] | Potency [17]
active: Potency [2] 29.8 µM | Potency [12] 2.31 µM

Cc1ccc2nc3sc(=O)sc3nc2c1
active: Potency [1] 3.66 µM | Potency [2] 1.64 µM
inactive: activity change [3] -0.0057% [at 11.8 µM, active compounds read high] | activation [4] -1.66% [at 15.8 µM] | activation [5] 12.4% [at 13.5 µM] | activation [6] 0.351% [at 13.6 µM] | activity change, negative = cytotoxicity [7] 4.93% [at 13.5 µM] | activity change, negative = cytotoxicity [8] -3.16% [at 13.5 µM] | activity change, negative = cytotoxicity [9] -2.54% [at 13.5 µM] | activity, negative = inhibition [10] 8.83% [at 12.7 µM] | activation [11] -3.01% [at 15.9 µM] | activity, negative = inhibition [12] 5.56% [at 12.6 µM] | activation [13] -0.991% [at 15.8 µM] | activity change, negative = inhibition [14] 1.33% [at 18.9 µM] | activity change, negative = inhibition [15] -4.14% [at 19 µM] | activation [16] 1.16% [at 19 µM] | activity change, negative = inhibition [17] 0.198% [at 18.9 µM]

O=S(=O)(Cl)c1ccccc1
inactive: Potency [1] | Potency [2] | Potency [3] | Potency [4] | Potency [7] | Potency [8] | Potency [9] | Potency [10] | Potency [11] | Potency [12] | Potency [13] | Potency [19] | Potency [14] | Potency [15] | Potency [18] | Potency [16] | Potency [17]

CC[N+]1(C)CCCC(OC(=O)C(O)(c2ccccc2)c2ccccc2)C1 (configuration not stated)
inactive: Potency [1] | Potency [2] | Potency [3] | Potency [4] | Potency [5] | Potency [6] | Potency [8] | Potency [9] | Potency [10] | Potency [13] | Potency [19] | Potency [14] | Potency [15] | Potency [16] | Potency [17]

CC(C)(C#N)C(C)(C)C#N
inactive: Potency [1] | Potency [2] | Potency [3] | Potency [4] | Potency [5] | Potency [6] | Potency [7] | Potency [8] | Potency [9] | Potency [10] | Potency [11] | Potency [12] | Potency [13] | Potency [19] | Potency [14] | Potency [15] | Potency [16] | Potency [17]

CCCCCCCCP(=O)(O)O
inactive: Potency [1] | Potency [2] | Potency [3] | Potency [4] | Potency [5] | Potency [7] | Potency [8] | Potency [9] | Potency [10] | Potency [12] | Potency [13] | Potency [19] | Potency [14] | Potency [15] | Potency [18] | Potency [16] | Potency [17]
